In PubChem BioAssay (NCI):
This is part of a sample that, as a whole, favours compounds with a hit. Of some 83,000 tested, about 20% had one in any assay.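 How to read the values: 0–100, growth inhibition (40 = 60% inhibited); 0, no net growth; -100 to 0, cell death (-40 = 40% of starting cells died; -100 = all dead).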 A number with no mark means an inactive call. The source made the active and inactive calls. How the source made its calls: active means growth percent below 10; inactive means the rest.

tested on: MDA-MB-435 melanoma; experiment: NCI-60 one-dose screen, 48 h (100 = growth as untreated, 0 = no growth, -100 = all killed); conditions: 10 µM unless noted

Compound | growth
N#C/C(=C\c1ccc(-c2ccc(Br)cc2)o1)c1nc(-c2cccs2)cs1 | 101%
Cc1cc(C=O)c(C)c2c1[nH]c1ccccc12 | 116%
CCCCC[C@H]1C/C=C2/C(=O)C=C[C@@H]2C/C=C\CCCC(=O)O[C@@H](CCCCC)C/C=C2/C(=O)C=C[C@@H]2C/C=C\CCCC(=O)O1 | -78.9% (active)
Cn1nc(-c2ccccc2)c2c(-c3ccccc3)onc2c1=O | -1.78% (active)
CCN1CCN(C(=O)[C@]23CCC(C)(C)C[C@@H]2C2=CC[C@@H]4[C@@]5(C)C/C(=C/c6cccnc6)C(=O)C(C)(C)[C@@H]5CC[C@@]4(C)[C@]2(C)CC3)CC1 | 34.9%
COc1ccc2c(c1)c(-c1nc(-c3cn(C)c4ncccc34)cs1)cn2CCN | 95.4%
Cc1oc(-c2ccccc2Cl)cc1C(=O)Nc1ccc(S(N)(=O)=O)cc1 | 102%
Cn1c(/C(C#N)=C/c2ccc3ccccc3c2)cc2ccccc21 | -14.7% (active)
CCSc1ncnc2c1ncn2C1OC(CO)C(O)C1O (centres undefined) | 24%
CCCCN1CCCCn2c1nc1c2c(=O)n(C)c(=O)n1C | 107%
CC(C)(C)c1cc(-n2c(-c3ccc(Cl)cc3)nc3cc(C(=O)Nc4ccc(Cl)cc4)ccc32)n[nH]1 | 73.3%
NC(=O)NCC1CCCCC1 | 102%
CC(=O)N1N=C(c2ccc(C)cc2)CC1c1ccc(Oc2ccc(Br)cc2)cc1 (centres undefined) | 97.6%
O=C(/C=C/c1cccc2ccccc12)Nc1ncc(Cc2ccccc2)s1 | -64.7% (active)
